# About 83,000 compounds went through this panel and 20% of them were active in at least one assay; those are over-represented in the sample as a whole.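 A percent growth of 40 corresponds to 60% growth inhibition; 0 means no net growth; -100 means all cells died. Active threshold: below 10.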 Values without a mark were called inactive. Active and inactive are the calls of the source.
# Experiments:
# Test in all cases: NCI-60 one-dose screen, 48 h (100 = growth as untreated, 0 = no growth, -100 = all killed)
# Details in all cases: 10 µM unless noted
# HCT-15 colon = tested on: HCT-15 colon
# HT29 colon = tested on: HT29 colon
# SNB-75 CNS = tested on: SNB-75 CNS
# SNB-19 CNS = tested on: SNB-19 CNS
# U251 CNS = tested on: U251 CNS
# PC-3 prostate = tested on: PC-3 prostate
# SK-MEL-5 melanoma = tested on: SK-MEL-5 melanoma
# UACC-62 melanoma = tested on: UACC-62 melanoma
# LOX IMVI melanoma = tested on: LOX IMVI melanoma
# SK-MEL-28 melanoma = tested on: SK-MEL-28 melanoma
SMILES,growth (HCT-15 colon),growth (HT29 colon),growth (SNB-75 CNS),growth (SNB-19 CNS),growth (U251 CNS),growth (PC-3 prostate),growth (SK-MEL-5 melanoma),growth (UACC-62 melanoma),growth (LOX IMVI melanoma),growth (SK-MEL-28 melanoma)
CC(C)=CC(=O)N[C@@H]1CC2CCC3C(CC[C@@]4(C)C3CC[C@@H]4C(C)N(C)C)[C@@]2(C)C[C@@H]1O (stereo not given in full),2.93% (active),-4.96% (active),56.1%,86.3%,56.7%,44.6%,10.1%,44.6%,1.62% (active),-28% (active)
Cn1c(=O)c2c(nc(NC3=NS(=O)(=O)c4ccccc43)n2Cc2ccccc2)n(C)c1=O,98.4%,111%,93.1%,96.1%,104%,95.4%,99.4%,91.5%,95.6%,107%
O=C1/C(=C/c2ccc(Br)cc2)COc2ccc(O)c(O)c21,0.349% (active),2.83% (active),20.4%,6.19% (active),-72.4% (active),-26.3% (active),29.8%,-14.2% (active),-91% (active),22%
N#Cc1c(-c2ccccc2)nc2c(c(-c3ccccc3)nn2-c2ccccc2)c1-c1ccc(N2CCOCC2)cc1,37.3%,52.4%,86.9%,94.5%,65.9%,81.7%,98.8%,106%,51.6%,107%
O=C(Cn1nnc([N+](=O)[O-])n1)c1ccccc1,80.5%,66.4%,67.9%,116%,106%,79.8%,84.1%,68.8%,59.6%,110%
NC(=O)c1ccc(NC(=O)c2oc3ccccc3c2-c2cnn(-c3ccccc3)c2)cc1,43.2% [50 µM],2.07% [50 µM] (active),-25.5% [50 µM] (active),2.3% [50 µM] (active),-19.2% [50 µM] (active),6.29% [50 µM] (active),4.65% [50 µM] (active),45.3% [50 µM],-22.6% [50 µM] (active),25.6% [50 µM]
N#Cc1c(-c2ccccc2)c(C#N)c2c(C#N)c(N)nn2c1N,24.3%,8.55% (active),52.1%,38.1%,20.3%,50.5%,24.7%,19.6%,35.6%,56.8%
O=C1/C(=C/c2cccc([N+](=O)[O-])c2)COc2ccc(O)cc21,-9.57% (active),3.32% (active),79.4%,72.2%,2.17% (active),42.9%,89.1%,59.4%,-80.6% (active),82.7%
CCOC(=O)C1=C(c2ccccc2)N=c2s/c(=C/c3ccc(Br)cc3)c(=O)n2C1c1ccc(O)cc1 (stereo not given),82.3%,87.6%,68.7%,86.7%,81.1%,64.1%,91.9%,76.1%,91.7%,92.5%
CCN1CCN(CC(=O)Nc2nc3ccc(NCc4ccc(Br)cc4)cc3s2)CC1,-18.8% (active),2.33% (active),89.4%,76.3%,52.9%,44.6%,47.6%,-47.1% (active),-76.4% (active),-66.6% (active)
Fc1ccc(CNc2c3ccccc3nc3ccccc23)cc1,17.6%,16.1%,42.1%,32.4%,25.9%,26.9%,42.5%,50.2%,9.43% (active),68.2%
COc1ccc(C(O)c2cc3c(N)c(C(=O)Nc4cccc(Cl)c4)sc3nc2C)cc1 (stereo not given),11.6%,8.32% (active),31.2%,28.3%,23.6%,27.3%,-16.9% (active),27.5%,30.7%,65.8%
COc1ccc(C(C)=O)cc1S(N)(=O)=O,107%,86%,101%,99.7%,98.6%,85.7%,104%,94.7%,106%,106%
